Consider 94 compounds from PubChem BioAssay AID1851 (National Center for Advancing Translational Sciences (NCATS), 2009).

Each structure is given as a SMILES string. Screen size: about 16,000 compounds; about 4,000 (25%) were called active. Another 26% or so got no clear call; they are omitted. The list is a sample of the results. Values without a mark were called inactive. Calls follow the shape of the dose curve; as a rule, active = well fitted curve in the direction sought with a large enough effect; inconclusive = small, poorly fitted or top-dose-only effect, or effect the other way; inactive = no such curve, though single readings can be large or run the other way.
% is scaled to controls: 0 for no effect and ±100 for the full control effect.

Sequence of Cytochrome P450 2C9 (Homo sapiens) (P11712 whole entry, looked up): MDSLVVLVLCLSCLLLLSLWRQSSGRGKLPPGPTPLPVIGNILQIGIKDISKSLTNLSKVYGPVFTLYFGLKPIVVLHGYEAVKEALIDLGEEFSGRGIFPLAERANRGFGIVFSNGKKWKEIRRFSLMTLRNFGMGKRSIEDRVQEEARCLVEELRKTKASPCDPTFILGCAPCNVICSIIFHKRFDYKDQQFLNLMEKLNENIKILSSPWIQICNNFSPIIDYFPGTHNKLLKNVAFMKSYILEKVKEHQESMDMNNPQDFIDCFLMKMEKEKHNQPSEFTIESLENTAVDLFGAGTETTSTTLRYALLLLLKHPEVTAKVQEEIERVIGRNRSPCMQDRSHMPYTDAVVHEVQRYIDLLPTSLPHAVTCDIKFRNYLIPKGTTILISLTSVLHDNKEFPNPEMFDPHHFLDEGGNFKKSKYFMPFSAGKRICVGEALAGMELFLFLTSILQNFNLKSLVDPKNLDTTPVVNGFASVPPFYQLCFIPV

This test has as its target Cytochrome P450 2C9 (Homo sapiens) (UniProt P11712). The experiment in a line: Cytochrome panel assay with activity outcomes. The conditions noted are these: recombinant CYP, pro-luciferin dealkylation, luminescence, p450-cyp2c9; series mostly up to 57.1 µM.
For the compound `CS(=O)(=O)N1CCC2(CCN(c3ccncc3)CC2)CC1`, the AC50 entry is “inactive”. Turning to `COc1ccc(C(=O)N2CCC3(CC2)CN(Cc2ccc(C#N)cc2)C3)cc1`, the AC50 entry is “inactive”. The same measure, in the same setting: under `O=C(c1cnccn1)N1CCC[C@@]2(CCN(Cc3ccncc3)C2)C1` stands 10 µM (active). For the compound `Cc1ccccc1-c1nc(NCc2cccnc2)c2ccccc2n1`, the activity, negative = inhibition was 9.82% [at 2.29 µM]. Turning to `CC1(C)N=C(N)N=C(N)N1CCCCc1ccccc1`, the activity, negative = inhibition was 1.42% [at 11.4 µM]. In the case of `CCCCNc1nc(-c2ccccc2)c(C(=O)OCC)cc1C#N`, the AC50 was 3.16 µM (active).

Consider `O=C(c1ccncc1)N1CCC2(CC1)CN(Cc1cc(C(F)(F)F)cc(C(F)(F)F)c1)C2`, for which the AC50 entry is “inactive”. For `CCC(=O)OCN1C(=O)C=CC1=O`, the activity, negative = inhibition was 22.6% [at 11.4 µM]. Consider `Cc1cc(C)nc(Nc2ncc(O)n2-c2ccccc2)n1`, for which the AC50 result is “inactive”. On the same count and under the same terms, under `CC(C)(C)NC(=O)CSC(=Nc1ccc(F)cc1)NC#N` stands 12.6 µM (active); under `O=C(NCCCN1CCCC1=O)c1ccc(CNS(=O)(=O)c2ccc(F)cc2)cc1`, “inactive”. On the same count and under the same terms, under `COCCNC(=O)CCn1c(=O)oc2ccccc21` stands “inactive”; under `CCNc1ncc2nc(-c3cn(C)c4ccccc34)c(=O)n(Cc3cccs3)c2n1`, 20 µM (active). On to `O=C(Oc1ccccc1)N1CCC[C@@]2(CCN(c3ncccn3)C2)C1`, for which the AC50 is 10 µM (active). `O=C(Nc1ccc(Cl)cc1)c1cnc(-c2ccccc2)nc1-c1ccccc1`: the AC50 is 0.794 µM (active). Consider `COc1cccc(NC(=O)C2c3cc(OC)c(OC)cc3C(=O)N(C)C2c2cccnc2)c1` (centres undefined), for which the AC50 result was “inactive”. For `O=C(CCCN1CCC(O)(c2ccc(Br)cc2)CC1)c1ccc(F)cc1`, the activity, negative = inhibition is 26.6% [at 25.6 µM]. Regarding `CCC(=O)[C@@]1(C)[C@H](C)C[C@@H]2[C@@H]3CCC4=CC(=O)C=C[C@@]4(C)[C@H]3[C@H](O)C[C@]21C`, the AC50 entry was “inactive”. On to `CN(C)S(=O)(=O)c1cccc(NC(=O)COC(=O)c2ccc(Br)o2)c1`, for which the AC50 is 6.31 µM (active). Still for that read-out and setting: under `COCCn1c(=S)[nH]c2cc(C(=O)NC(C)C)ccc2c1=O` stands “inactive”. For `O=C1CC[C@H](N2C(=O)c3ccccc3C2=O)C(=O)N1`, the AC50 entry is “inactive”. The same measure, in the same setting: under `Cn1c(CNS(=O)(=O)c2ccc(F)cc2)n[nH]c1=S` stands “inactive”. Turning to `c1cc(CN2CCCCC2)cc(OCCCNc2nc3ccccc3s2)c1`, the AC50 entry was “inactive”. Take `C[C@@H](CSC(=N)N)C(N)=O`: the activity, negative = inhibition is -9.17% [at 11.4 µM].

On to `COc1ccc(N2CCC(CNC(=O)Nc3ccc(OC)cc3OC)C2)cc1` (centres undefined), for which the half-maximal activity concentration (AC50) was 17.8 µM (active). Same read-out and setting: under `O=C(Nc1ccccc1)N1CCC2(CC1)CCN(S(=O)(=O)c1ccccc1)CC2` stands “inactive”. Still for that read-out and setting: under `CCOC(=O)C(C)CC(C)C(=O)N1CCOCCN(C(=O)C(C)CC(C)C(=O)OCC)CCOCC1` (centres undefined) stands “inactive”; under `Cc1ccc2nc(NC(=O)CSCC(=O)OCC(=O)c3ccc(Br)cc3)sc2c1`, 14.1 µM (active). On the same count and under the same terms, under `Cc1ccc(-c2nc3ccccc3o2)cc1NC(=O)Cc1cccs1` stands “inactive”; under `Cn1c(=NC(=O)CCl)sc2ccccc21`, “inactive”. As for `Cc1noc(C)c1-c1cncnc1NC1CC1`, the activity, negative = inhibition is 4.67% [at 2.29 µM]. In the case of `Nc1nc2c(C(=O)NCc3cccs3)nnn2c2cccc(Cl)c12`, the activity, negative = inhibition was 12.5% [at 11.4 µM].

Turning to `O=C(NCc1ccccc1Cl)c1ccc2c(=O)n(CCCN3CCCC3=O)c(=S)[nH]c2c1`, the AC50 was 8.91 µM (active). For `O=C(Cn1cccc1C(=O)c1ccccc1)NCc1cccs1`, the AC50 entry is “inactive”. On the same count and under the same terms, under `COc1cc(C2C(C#N)=C(N)N(Nc3ccccc3)C3=C2C(=O)CC(C)(C)C3)ccc1OCc1cccc(F)c1` (centres undefined) stands 3.98 µM (active); under `O=C(Oc1ccccc1)N1CCC2(CC1)CCN(c1ccccc1)CC2`, “inactive”. Regarding `CC(=O)OC1COC(N2CCc3cc([N+](=O)[O-])ccc32)C(OC(C)=O)C1OC(C)=O` (centres undefined), the AC50 is 0.891 µM (active). Still for that read-out and setting: under `C[C@@](N)(Cc1ccc(O)c(O)c1)C(=O)O` stands “inactive”; under `N#Cc1cccc(NC(=O)N2CCCC3(CCN(C(=O)c4ccco4)CC3)C2)c1`, 3.98 µM (active). Still for that read-out and setting: under `O=C(c1csnn1)N1CCC2(CC1)CCN(c1ccccc1)CC2` stands “inactive”; under `Cn1cc[nH]c1=S`, “inactive”. The same measure, in the same setting: under `CN1CCN(c2ncc3nc(-c4ccc(Cl)cc4)c(=O)n(Cc4cccs4)c3n2)CC1` stands “inactive”. Turning to `CN(CC(=O)N1CCN(c2ccccc2)CC1)S(=O)(=O)c1cnc[nH]1`, the AC50 was 0.0708 µM (active). Consider `C=C(NC(=O)C(=C)NC(=O)c1csc(C2=N[C@@H]3c4csc(n4)[C@@H]4NC(=O)c5csc(n5)[C@@H]([C@](C)(O)[C@H](C)O)NC(=O)[C@@H]5CSC(=N5)/C(=C/C)NC(=O)[C@@H]([C@H](C)O)NC(=O)c5csc(n5)[C@]3(CC2)NC(=O)[C@@H](C)NC(=O)C(=C)NC(=O)[C@@H](C)NC(=O)[C@@H]([C@@H](C)CC)N[C@H]2C=Cc3c([C@H](C)O)cc(nc3[C@@H]2O)C(=O)O[C@H]4C)n1)C(N)=O`, for which the activity, negative = inhibition was -19.2% [at 25.6 µM]. Same read-out and setting: under `CCN1C(=O)[C@H]2[C@H]3[C@H](O)[C@H](O)C/C(=N/OCC(C)C)[C@@H]3CC[C@@H]2C1=O` stands 28.3% [at 11.4 µM]. Regarding `CC(SCc1cn2cc(Cl)ccc2n1)C(=O)O` (centres undefined), the AC50 entry was “inactive”.

Take `COCC(=O)N1CCC[C@@]2(CCN(Cc3ccccc3OC)C2)C1`: the AC50 entry is “inactive”.

With `CSC1=N/C(=C\c2ccc3c(c2)OCO3)C(=O)S1`, the AC50 entry was “inactive”. The same measure, in the same setting: under `COCCn1nc2cc(C(=O)NCc3cc(C(F)(F)F)cc(C(F)(F)F)c3)ccc2c1OC` stands “inactive”; under `COCCn1c(=O)c(CCc2ccccc2)nc2cnc(Oc3cccc(Cl)c3)nc21`, 1 µM (active); under `Cc1cccc(NC(=S)NC(=O)CCc2ccccc2)c1`, 7.94 µM (active). Same read-out and setting: under `CCOc1ccc2ccccc2c1C(=O)N[C@@H]1C(=O)N2[C@@H]1SC(C)(C)[C@@H]2C(=O)O` stands “inactive”. For the compound `N#C/C(=C\Nc1ccccn1)C(=O)C1CC1`, the activity, negative = inhibition is 2.34% [at 11.4 µM].

For the compound `COc1ccc2nccc(SCC(=O)O)c2c1`, the activity, negative = inhibition was -6.85% [at 11.4 µM]. For the compound `COc1ccc(COC(=O)N/N=C2/C[C@@H](O)[C@@H](O)[C@@H]3[C@@H]4C(=O)N([C@@H](C)c5ccccc5)C(=O)[C@H]4CC[C@@H]23)cc1`, the activity, negative = inhibition was -19.2% [at 11.4 µM].

Turning to `COCCOC(=O)C1=C(C)NC(=O)N(C(C)=O)C1c1ccc(Cl)cc1` (centres undefined), the AC50 was 4.47 µM (active). Still for that read-out and setting: under `CCOc1cccc(OCCCNCCCOC)c1` stands “inactive”. On the same count and under the same terms, under `N#Cc1cccc(NC(=O)N2CC3(CCN(C(=O)c4cnccn4)CC3)C2)c1` stands “inactive”. Consider `CN(C)c1ccc(/C=C2/C(=O)N(c3ccc([N+](=O)[O-])cc3)N=C2N2CCOCC2)cc1`, for which the AC50 entry is “inactive”. With `COc1ccc(NC(=O)CN2CCN(CC(=O)Nc3ccccc3Cl)CC2)cc1`, the AC50 was 8.91 µM (active). The same measure, in the same setting: under `C=CCn1c(SCc2ccccc2)nc2scc(-c3ccc(C)o3)c2c1=O` stands “inactive”.

Take `Cc1ccccc1CSc1nccn1-c1ccccc1`: the AC50 was 7.08 µM (active). On the same count and under the same terms, under `CN1CCC(=C2c3ccccc3C=Cc3ccccc32)CC1` stands “inactive”. For the compound `Cc1cc(C)c(-c2cc([C@H](C)O/N=C3/[C@H]4OC4[C@@H](O)[C@H]4[C@H]3CCn3c(=O)n(-c5ccccc5)c(=O)n34)on2)c(C)c1` (some centres undefined), the activity, negative = inhibition is -29.1% [at 11.4 µM].

Turning to `COc1ccc(COc2ccsc2C(=O)Nc2ccc(Cl)c(Cl)c2)cc1`, the AC50 was 2.82 µM (active). In the case of `CCOC(=O)CCN1C(=O)[C@H]2[C@H]3[C@H](O)[C@H](O)C/C(=N/OC[C@@H](O)COCc4ccco4)[C@@H]3CC[C@@H]2C1=O`, the activity, negative = inhibition is -5.27% [at 11.4 µM]. For the compound `O=C(N/N=C1/C[C@@H](O)[C@@H](O)[C@@H]2[C@@H]3C(=O)N(Cc4ccccc4)C(=O)[C@H]3CC[C@H]12)OCc1ccccc1`, the activity, negative = inhibition was 4.61% [at 11.4 µM]. `NC(N)=NC(N)=Nc1ccccc1` (tested in a mixture with another compound): the activity, negative = inhibition was -12.4% [at 11.4 µM]. On the same count and under the same terms, under `CN(C)C(=O)c1ccc(-c2cncnc2-n2ccnc2)cc1` stands 12.6% [at 2.29 µM]. As to `CCN1CCC[C@@H](OC(=O)C(c2ccccc2)c2ccccc2)C1`, the AC50 result was “inactive”.

As for `CO[C@H]1C[C@@H]2C[C@H](O)C[C@@H](CC(=O)O[C@@H](/C=C\CC(C)C)C[C@@H]3CC[C@H](C)[C@@H](C1)O3)O2`, the activity, negative = inhibition was 1.57% [at 11.4 µM]. With `CC(=O)N1CCN(c2nc(C)nc3sc4c(c23)CCC(C)C4)CC1` (centres undefined), the AC50 was 14.1 µM (active). The same measure, in the same setting: under `CCN1/C(=C/c2ccc3cccc(C)c3[n+]2CC)Sc2ccccc21` stands “inactive”; under `CCn1c(CSCc2ccc(C)cc2)nnc1SCC(=O)NCc1ccccc1`, 15.8 µM (active); under `CCOC(=O)C1=NNC2(c3ccc(Cl)cc3)C(=O)N(c3cc(C)cc(C)c3)C(=O)C12` (centres undefined), 3.55 µM (active). Same read-out and setting: under `Cc1c(Nc2ncccc2C(=O)O)cccc1C(F)(F)F` stands “inactive”; under `Cc1nc2cnc(Oc3ccccc3)nc2n(C)c1=O`, “inactive”.

As for `Cc1ccc(S(=O)(=O)N[C@H]2COC(=O)[C@@H](C)COC(=O)[C@H](C)NC(=O)C/C=C\[C@H]2C)cc1`, the activity, negative = inhibition was 10.1% [at 11.4 µM]. For the compound `CCCC(=O)Nc1ccc(C(=O)/C=C/c2ccc(SC)cc2)cc1`, the AC50 is 1.78 µM (active). On the same count and under the same terms, under `Cc1ccc(C(=O)NCCNc2ccc(Cl)cc2[N+](=O)[O-])o1` stands 10 µM (active); under `N#Cc1cccc(NC(=O)N2CC[C@@]3(CCCN(C(=O)c4ccncc4)C3)C2)c1`, “inactive”. Still for that read-out and setting: under `CSc1nc2c(c(=O)[nH]1)C(c1ccncc1)C(C(=O)OC(C)C)=C(C)N2` (centres undefined) stands 7.94 µM (active); under `O=C1N=C(N2CCOCC2)S/C1=C/c1cccs1`, “inactive”; under `CCCCC#Cc1ccccc1CC(=O)Nc1ccccc1`, 2.51 µM (active). As for `COc1ccccc1CNc1ncnc2ccc(-c3ccccc3CN(C)C)cc12`, the activity, negative = inhibition is -2.92% [at 2.29 µM].

As to `COc1ccc2[nH]cc(C=O)c2c1`, the AC50 result was “inactive”. `Cc1cc(C)c2cc(C#N)c(NCCOC(=O)c3ccccc3C)nc2c1`: the AC50 was 2.51 µM (active).

For `O=C(Oc1ccccc1)N1CCC2(CC1)CN(c1ccccn1)C2`, the AC50 entry was “inactive”. Still for that read-out and setting: under `O=c1c(CCc2ccccc2)nc2cnc(Oc3cccc(Cl)c3)nc2n1C[C@H]1CCCO1` stands 6.31 µM (active); under `CCO/C([O-])=N/c1c[n+](N2CCOCC2)no1`, “inactive”; under `CCCS(=O)(=O)N1CCCC(C(=O)N2CCN(C(=O)OCC)CC2)C1` (centres undefined), “inactive”.

In the case of `O=C(O)c1cccc2cccc(-c3cccc4cccc(C(=O)O)c34)c12`, the activity, negative = inhibition was -4.84% [at 11.4 µM]. Regarding `N[C@H](C(=O)O)c1cccc(O)c1`, the AC50 result was “inactive”. Consider `COc1ccc(C(N)=O)cc1NC(=O)c1cccc(F)c1`, for which the AC50 result is “inactive”.
